Screening data (PubChem BioAssay)
SRC1 inh = inhibitors of human steroid receptor coactivator 1 (SRC1); HEK293 GAL4-SRC1 luciferase reporter, luminescence; inhibition, % at 3.6 µM; 0.12% of 360,000 active; AID 588354;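 active = inhibition above the campaign mean plus 3 SD, with each screening campaign given its own cutoff, cut at about 60% in these data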;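 note: 0% = DMSO treated cells and 100% = gossypol at 36 µM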
Target sequence (Q15788 whole entry, looked up, the tested form may be a part): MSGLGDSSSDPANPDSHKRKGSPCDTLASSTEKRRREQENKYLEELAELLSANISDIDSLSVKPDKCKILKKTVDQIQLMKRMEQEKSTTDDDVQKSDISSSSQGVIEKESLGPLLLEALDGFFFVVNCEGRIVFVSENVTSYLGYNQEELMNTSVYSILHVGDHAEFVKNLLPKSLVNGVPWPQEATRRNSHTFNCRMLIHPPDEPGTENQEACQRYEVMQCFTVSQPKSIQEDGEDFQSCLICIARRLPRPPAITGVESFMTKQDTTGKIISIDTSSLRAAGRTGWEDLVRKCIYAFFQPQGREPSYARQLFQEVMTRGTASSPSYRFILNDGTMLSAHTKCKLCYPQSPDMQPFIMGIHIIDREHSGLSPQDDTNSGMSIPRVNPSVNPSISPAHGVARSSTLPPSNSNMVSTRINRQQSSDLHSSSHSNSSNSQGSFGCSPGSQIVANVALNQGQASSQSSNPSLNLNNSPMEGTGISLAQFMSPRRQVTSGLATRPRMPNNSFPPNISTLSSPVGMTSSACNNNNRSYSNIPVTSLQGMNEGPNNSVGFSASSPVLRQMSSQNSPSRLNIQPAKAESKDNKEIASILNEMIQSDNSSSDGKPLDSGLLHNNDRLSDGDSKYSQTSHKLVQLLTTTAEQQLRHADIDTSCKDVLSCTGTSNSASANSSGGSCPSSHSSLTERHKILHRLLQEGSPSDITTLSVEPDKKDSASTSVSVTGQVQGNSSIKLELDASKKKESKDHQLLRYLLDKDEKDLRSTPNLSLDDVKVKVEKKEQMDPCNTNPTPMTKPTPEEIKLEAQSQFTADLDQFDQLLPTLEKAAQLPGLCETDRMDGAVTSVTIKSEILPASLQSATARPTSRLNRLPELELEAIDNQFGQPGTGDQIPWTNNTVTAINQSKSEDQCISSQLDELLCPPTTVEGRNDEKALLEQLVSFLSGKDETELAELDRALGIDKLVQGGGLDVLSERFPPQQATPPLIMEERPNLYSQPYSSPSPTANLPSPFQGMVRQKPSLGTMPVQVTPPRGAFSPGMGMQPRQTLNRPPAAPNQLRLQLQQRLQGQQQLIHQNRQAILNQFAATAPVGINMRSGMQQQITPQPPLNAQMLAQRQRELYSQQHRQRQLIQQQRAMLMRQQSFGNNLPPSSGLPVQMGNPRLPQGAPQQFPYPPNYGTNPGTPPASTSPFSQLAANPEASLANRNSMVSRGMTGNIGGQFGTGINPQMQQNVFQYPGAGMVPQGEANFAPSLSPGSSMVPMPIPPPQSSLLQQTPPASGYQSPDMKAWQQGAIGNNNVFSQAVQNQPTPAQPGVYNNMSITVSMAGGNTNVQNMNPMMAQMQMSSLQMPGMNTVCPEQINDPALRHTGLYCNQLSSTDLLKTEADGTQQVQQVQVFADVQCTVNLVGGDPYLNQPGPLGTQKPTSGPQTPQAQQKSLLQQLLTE
NR5A2 inv ag = suppresses constitutive activity of human LRH-1; O00482; HEK293T StAR-luciferase reporter, LRH-1 transfected, 24 h; inhibition, % at 3.6 µM; 0.13% of 360,000 active; AID 602396;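 active = inhibition above the mean inhibition of all tested compounds plus 3 SD, cut at about 73% in these data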;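 note: 0% = DMSO wells and 100% = reporter-only cells lacking LRH-1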
NCOA3 inh = inhibitors of human steroid receptor coactivator 3 (SRC3); Q9Y6Q9; HEK293 GAL4-SRC3 luciferase reporter, luminescence; inhibition, % at 3.6 µM; 0.17% of 360,000 active;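 active = inhibition above a per-campaign cutoff, the mean of all compounds plus 3 SD, cut at about 60% in these data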;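 note: 0% = DMSO-treated cells and 100% = gossypol-treated cells at 36 µM; higher means less SRC3-driven luciferase light from the GAL4 reporter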
Gli-Sufu block = antagonists of Gli-Sufu signaling; Sufu-KO-LIGHT fibroblasts, Gli luciferase reporter luminescence; inhibition, % at 5 µM; 0.74% of 340,000 active;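 active = inhibition above about 55%, limit read from the data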;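 note: 0% = DMSO-treated cells and 100% = wells with medium but no cells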
SRC2 inh = human SRC2 (NCOA2) inhibition; AID 651957; Q15596; 0.17% of 370,000 active; HEK293 GAL4-SRC2 luciferase reporter, luminescence; inhibition, % at 9 µM;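 active = inhibition above the mean inhibition of all tested compounds plus 3 SD, set per campaign, cut at about 52% in these data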;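 note: 0% = DMSO treated cells and 100% = cells given Gossypol at 36 µM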
COUP-TFII inh = blocks human COUP-TFII nuclear receptor | P24468 | 0.7% of 370,000 active | inhibition, % at 8.6 µM | AID 686940 | HEK293T NGFI-A luciferase reporter, luminescence;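 active = inhibition above a per-plate cutoff, mean inhibition of test wells between control levels plus 3 SD, cut at about 38% in these data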;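 note: cells cotransfected with COUP-TFII expression vector driving the NGFI-A reporter; 0% = median of COUP-TF2 test wells and 100% = reporter-only cells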
Gal4-VP16 ctr = counter-screen for COUP-TFII antagonists: inhibitors of VP16. shares compounds with COUP-TFII inh. HEK293 Gal4-VP16 luciferase reporter, luminescence. inhibition, % at 8.5 µM. 25% of 2,500 active; in the data active = inhibition above about 13%
COUP-TFII conf = COUP-TFII (NR2F2) inhibition, confirmation assay; HEK293 NGFI-A luciferase reporter, luminescence; inhibition, % at 8.5 µM; 45% of 2,500 active; AID 687008; shares compounds with COUP-TFII inh;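 active = mean inhibition over three repeats above a set limit taken from the earlier primary screen, cut at about 38% in these data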;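 note: 100% = cells given the luciferase reporter alone without the COUP-TF2 vector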
* marks the source's active call; other numbers are inactive results; / = not tested or not shown. Most compounds without a hit are left out; they make up all but 1.3% or so of the library.

SMILES	SRC1 inh	NR5A2 inv ag	NCOA3 inh	Gli-Sufu block	SRC2 inh	COUP-TFII inh	Gal4-VP16 ctr	COUP-TFII conf
O=C1c2cccc(OCC(=O)N3CCCc4ccccc43)c2CCN1Cc1cccnc1	14.7	7.0	23.0	24.1	9.0	39.8*	7.1	20.4
COC1=CC(=O)c2c(ccc3ncnc(N)c23)C1=O	60.0	72.5	69.2*	56.4*	62.3*	54.8*	62.1*	44.1*
C#CCN(C[C@@H]1[C@@H](OC(=O)NCC2CCCCC2)[C@@H](OC(=O)NCC2CCCCC2)Cn2c(=O)ccc(=O)n21)S(=O)(=O)c1ccc(C)cc1	-4.9	59.0	6.8	/	31.4	53.7*	45.2*	57.2*
CS(=O)(=O)N(CC(=O)N1CCN(Cc2ccc3c(c2)OCO3)CC1)Cc1ccc(Cl)cc1	19.4	54.7	7.9	12.4	8.6	39.9*	10.5	19.8
O=C(Nc1ccc(C(F)(F)F)cc1)OC1CCC12CCCCC2 (stereo not drawn)	/	/	/	/	4.5	-3.8	/	/
N#Cc1c(NC(=O)CCCC(=O)O)sc2c1CCCCC2	-66.1	-27.4	-13.3	-16.5	61.2*	46.3*	16.7*	1.2
COCC(C)n1c(-c2ccc3c(c2)NC(=O)CO3)csc1=Nc1ccc(OC(F)F)cc1 (stereo not drawn)	20.4	39.2	23.5	-5.3	28.1	48.3*	16.0*	56.2*
c1cncc(CNc2ncnc3ccc(-c4ccoc4)cc23)c1	58.0	20.6	57.2	-39.4	25.1	38.0*	6.5	17.0
CCC(NC(=O)NCc1ccc2c(c1)OCO2)(C(F)(F)F)C(F)(F)F	13.1	8.4	20.3	-8.3	9.2	-0.5	/	/
O=S(=O)(NCc1cn2ccsc2n1)c1ccc(Oc2ccccc2)cc1	28.3	44.3	27.6	-26.4	20.5	41.6*	8.9	29.5
CN(c1ccccc1C(=O)Nc1ccc(S(=O)(=O)N2CCCC2)cc1)S(C)(=O)=O	-5.2	5.2	-2.6	-1.8	4.2	7.9	/	/
COc1ccc(S(=O)(=O)NCc2ccc(C(=O)N3CCN(Cc4ccccc4)CC3)cc2)cc1	9.9	5.9	4.2	4.6	27.3	18.0	/	/
CC(C)(C)c1ccc(C(=O)Nc2ccc(N3CCOCC3)cc2)cc1	1.9	-6.9	0.4	-2.9	12.5	-7.1	/	/
Cc1ccccc1C(=O)N1CCC(C(=O)Nc2ccc(C)c(S(=O)(=O)N3CCCCC3)c2)CC1	-0.9	11.2	19.9	14.4	16.3	41.6*	-6.2	13.1
CCNC(=O)N1CCN(c2ccc(N3CCN(Cc4ccccc4)[C@@H](C)C3)c(C)c2)[C@H](C)C1	/	/	/	/	25.6	20.3	/	/
CN(CC(=O)Nc1ccc(F)cc1)C(=O)c1cccc(S(=O)(=O)N2CCN(c3ccccc3)CC2)c1	-1.1	27.8	8.2	20.0	11.7	15.6	/	/
CCOC(=O)C1=CCN(S(=O)(=O)c2ccc(Br)cc2)C1c1cccc(F)c1 (stereo not drawn)	/	/	/	/	20.0	-5.3	/	/
O=C(COc1ccc(C(=O)c2ccccc2)cc1)Nc1cccnc1	-1.4	38.2	3.8	-12.8	19.2	65.5*	5.7	60.2*
CC(=O)c1cccc(NC(=O)C2Cc3c(-c4cccc(C(C)=O)c4)ccnc3O2)c1 (stereo not drawn)	16.2	3.2	7.1	/	-21.0	48.0*	4.6	15.7
Cc1ccccc1NC1=C/C(=N\S(=O)(=O)c2ccc(C(=O)O)cc2)c2ccccc2C1=O	3.9	16.9	1.4	10.5	-22.3	-19.0	/	/
COc1cc(C=C2CCCC(=Cc3ccc(OCC4CO4)c(OC)c3)C2=O)ccc1OCC1CO1 (stereo not drawn)	26.9	-20.1	31.4	/	11.6	68.5*	25.2*	69.5*
Cc1csc(CNc2ncnc3ccc(-c4ccoc4)cc23)c1	55.8	18.3	53.0	-46.5	32.3	39.9*	7.9	31.5
Cc1ccc(S(=O)(=O)N2CCCC(C(=O)Nc3c(C)n(C)n(-c4ccccc4)c3=O)C2)cc1 (stereo not drawn)	/	/	/	/	-27.8	-10.3	/	/
Cc1ccc(-c2csc(N3CCN(CCCn4c(-c5ccncc5)nc5ccccc54)CC3)n2)cc1	-4.8	-25.6	0.5	18.8	-0.2	52.9*	1.2	29.0
COC(=O)c1cc2c(c3c4cc(C)ccc4n(S(=O)(=O)c4ccccc4)c13)C(=O)N(Cc1ccc(C(F)(F)F)cc1)C2	/	/	/	/	3.1	-10.3	/	/
SMILES	SRC1 inh	NR5A2 inv ag	NCOA3 inh	Gli-Sufu block	SRC2 inh	COUP-TFII inh	Gal4-VP16 ctr	COUP-TFII conf
O=C(Cc1coc2cc3c(cc12)CCC3)OCC(=O)N1CCCC1=O	11.4	12.5	25.6	1.2	54.2*	44.5*	28.0*	13.3
Cc1ccc(NC(=O)C2CCN(S(=O)(=O)c3c(C)noc3/C=C/c3ccco3)CC2)nc1	20.6	2.3	13.9	4.2	38.7	39.0*	-0.4	22.0
CC(C)c1ccc(CC(=O)N2CCC2(C)C(=O)Nc2cnc3ccccc3c2)cc1 (stereo not drawn)	-3.9	-10.7	3.1	/	-0.1	44.9*	-3.3	11.3
Cc1ccc(/C=C2/CNC/C(=C/c3ccc(C)cc3)C2=O)cc1	36.5	79.9*	12.2	-2.3	-54.1	47.0*	54.2*	49.7*
CCOC(=O)CC[C@H]1CC[C@]2(CCCN(S(C)(=O)=O)C2)O1	/	/	/	/	-3.2	-16.2	/	/
O=C(Nc1ccc(S(=O)(=O)Nc2ccc(F)cc2)cc1)c1ccc(CN2CCOCC2)cc1	23.8	34.8	33.0	4.3	32.2	72.8*	8.7	61.8*
O=S(Cc1ccc(Br)cc1)Cc1nnc(SCc2ccc(Cl)cc2)n1-c1ccccc1 (stereo not drawn)	14.4	33.4	27.2	22.5	10.1	45.2*	1.6	27.7
Cc1ccc(NC(=O)COC(=O)CCc2c[nH]c3ccccc23)cc1	-3.9	10.4	13.2	/	-5.6	4.2	/	/
COc1cc(NC(=O)c2cccs2)c(C(=O)OCC(=O)c2cc(C)n(-c3ccccc3)c2C)cc1OC	10.6	1.7	26.6	12.1	56.8*	64.6*	18.2*	36.7
CCN(CCn1cccn1)C(=O)c1ccc(OC2CCN(C(=O)COC)CC2)cc1	-3.0	13.7	0.1	-9.2	-12.1	-2.6	/	/
O=C(Nc1ccc(Br)cc1)OCCCN1CCC2(CCCCC2)C1=O	/	/	/	/	-10.3	29.1	/	/
CCC1SC(C)C/C(=N/NC(N)=O)C1C (stereo not drawn)	1.4	13.4	4.5	8.3	-12.5	15.5	/	/
CCOC(=O)[C@@]12CCCC3=C1N(CCC3)C(=O)[C@H]2CC(=O)N1CCCCC1	/	/	/	/	-23.8	8.7	/	/
C=CCN(CC#CC(=C)C)CC1CC1	/	/	/	/	13.8	-13.0	/	/
O=C(O[C@H]1CC[C@@]23CCCN2C(=O)CCC[C@H]3C1)N1CCCC1	/	/	/	/	/	12.4	/	/
